Measured values as given in the supplement of paper PMC10849652.
About 8,800 targets were measured; listed, in parts, are those with a hit and a random draw of the rest. About 0.5% of all pairs of compound and target were hits. Unmarked numbers belong to inactive results.

Key:
Assay in all cases: log2 fold change, soluble protein after heating vs DMSO (PISA); higher = thermal stabilisation; K562 lysate, 10 uM; active = over 0.2 and 3.5 SD of the protein, either way, in both replicates (recomputed)
erlotinib = compound: C#Cc1cccc(Nc2ncnc3cc(OCCOC)c(OCCOC)cc23)c1 [erlotinib]
Summary of the method: (§1)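 Quantification was by TMTpro 16plex LC-MS/MS with equalised channel sums, applied to the supernatant after 21,000xg for 90 min. Samples were crude K562 extract at 1 mg/mL protein in PBS pH 7.4 with 1 mM MgCl2, treated with 10 μM compound for 30 min, heated for 3 min across 48°C-58°C, pooled and brought to 0.5% NP-40 at 4°C. Values are log-two fold changes in thermal stability relative to solvent controls, from duplicates.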

[1] = compound: C/C(=N\NC(=O)C1=CC(=CC=C1)S(=O)(=O)N2CCOCC2)/C3=C(C=CC(=C3)Cl)O
Summary of the method: as §1

[2] = compound: C1=CC(=CC=C1C2=NC3=C(N2)C=C(C=C3)C(=O)N)OC4=CC=C(C=C4)Cl
Summary of the method: as §1

[3] = compound: C1=CC2=C(C=CC(=C2)/C=C\3/C(=O)NC(=NCC4=CC=CS4)S3)N=C1
Summary of the method: as §1

[4] = compound: C1=CC2=NC=CN=C2C=C1/C=C/3\C(=O)NC(=O)S3
Summary of the method: as §1

[5] = compound: C1=CC=C(C=C1)C2=NC(=C(N2)C3=CC=NC=C3)C4=CC(=C(C=C4)Cl)O
Summary of the method: as §1

[6] = compound: C1=CC=C2C(=C1)C3=NNC4=CC=CC(=C43)C2=O
Summary of the method: as §1

[7] = compound: C1CCN(C1)C(=O)NC2=CC=CC(=C2)NC3=NC=C(C(=N3)NCCC4=CN=CN4)Br
Summary of the method: as §1

[8] = compound: C1CN(CCC1(CC2=CC=C(C=C2)Cl)N)C3=NC=NC4=C3C=CN4
Summary of the method: as §1

IRAK-1-4 Inhibitor I = compound: C1COCCN1CCN2C3=CC=CC=C3N=C2NC(=O)C4=CC(=CC=C4)[N+](=O)[O-] [IRAK-1-4 Inhibitor I]
Summary of the method: as §1

UniProt Q13322, sequence (Q13322 whole entry, looked up): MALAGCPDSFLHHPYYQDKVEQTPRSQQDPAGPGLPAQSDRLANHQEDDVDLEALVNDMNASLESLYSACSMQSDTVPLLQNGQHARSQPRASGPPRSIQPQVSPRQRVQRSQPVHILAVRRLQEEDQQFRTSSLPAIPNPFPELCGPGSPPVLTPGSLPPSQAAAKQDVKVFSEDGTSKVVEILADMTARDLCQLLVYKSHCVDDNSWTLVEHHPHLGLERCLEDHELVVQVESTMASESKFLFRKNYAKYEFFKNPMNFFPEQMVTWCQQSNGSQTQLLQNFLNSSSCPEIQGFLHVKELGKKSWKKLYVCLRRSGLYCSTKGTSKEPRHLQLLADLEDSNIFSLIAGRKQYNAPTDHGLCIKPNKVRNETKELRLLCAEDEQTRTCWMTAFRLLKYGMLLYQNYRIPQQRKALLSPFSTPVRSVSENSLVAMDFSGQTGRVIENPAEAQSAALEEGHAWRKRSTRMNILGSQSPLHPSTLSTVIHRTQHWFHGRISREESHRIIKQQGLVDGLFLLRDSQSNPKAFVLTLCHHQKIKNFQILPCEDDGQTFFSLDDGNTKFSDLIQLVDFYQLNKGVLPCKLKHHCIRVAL
UniProt Q9BT25, sequence (Q9BT25 whole entry, looked up): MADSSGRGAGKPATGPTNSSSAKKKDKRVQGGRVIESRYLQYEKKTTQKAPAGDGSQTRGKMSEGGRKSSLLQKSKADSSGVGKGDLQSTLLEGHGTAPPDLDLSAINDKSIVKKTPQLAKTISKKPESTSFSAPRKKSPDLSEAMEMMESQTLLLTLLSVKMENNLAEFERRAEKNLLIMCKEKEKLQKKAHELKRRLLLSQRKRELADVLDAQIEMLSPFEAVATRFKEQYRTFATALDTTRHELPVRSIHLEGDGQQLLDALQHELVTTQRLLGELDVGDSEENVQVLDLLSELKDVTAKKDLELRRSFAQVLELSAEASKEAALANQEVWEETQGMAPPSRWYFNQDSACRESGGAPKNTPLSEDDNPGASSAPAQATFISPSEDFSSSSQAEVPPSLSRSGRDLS
UniProt P82970, sequence (P82970 whole entry, looked up): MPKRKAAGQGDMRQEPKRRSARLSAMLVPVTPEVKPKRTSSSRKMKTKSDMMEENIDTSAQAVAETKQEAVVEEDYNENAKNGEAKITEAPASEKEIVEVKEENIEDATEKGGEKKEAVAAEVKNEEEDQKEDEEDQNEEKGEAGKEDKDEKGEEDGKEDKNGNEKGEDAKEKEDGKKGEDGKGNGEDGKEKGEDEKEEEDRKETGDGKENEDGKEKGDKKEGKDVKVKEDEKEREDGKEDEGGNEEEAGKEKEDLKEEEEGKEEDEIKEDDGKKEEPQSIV
UniProt Q96SY0, sequence (Q96SY0 whole entry, looked up): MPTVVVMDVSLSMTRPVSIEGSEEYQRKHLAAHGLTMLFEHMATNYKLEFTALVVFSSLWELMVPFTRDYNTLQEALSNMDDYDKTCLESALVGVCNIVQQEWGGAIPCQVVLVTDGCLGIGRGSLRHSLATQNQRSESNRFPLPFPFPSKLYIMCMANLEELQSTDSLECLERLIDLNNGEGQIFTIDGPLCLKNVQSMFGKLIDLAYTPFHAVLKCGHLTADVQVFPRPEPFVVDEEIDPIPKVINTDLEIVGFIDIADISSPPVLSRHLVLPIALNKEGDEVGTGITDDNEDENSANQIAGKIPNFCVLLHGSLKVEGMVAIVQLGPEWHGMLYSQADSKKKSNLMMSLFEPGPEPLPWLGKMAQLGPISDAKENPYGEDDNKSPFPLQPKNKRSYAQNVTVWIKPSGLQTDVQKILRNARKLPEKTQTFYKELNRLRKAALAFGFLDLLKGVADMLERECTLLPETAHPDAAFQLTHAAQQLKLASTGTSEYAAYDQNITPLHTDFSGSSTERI
UniProt Q9BUE6, sequence (Q9BUE6 whole entry, looked up): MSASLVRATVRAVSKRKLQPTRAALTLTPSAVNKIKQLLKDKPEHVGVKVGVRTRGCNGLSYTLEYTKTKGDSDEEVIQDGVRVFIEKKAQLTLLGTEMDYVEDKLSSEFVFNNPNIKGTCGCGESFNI
UniProt Q9NWZ3, sequence (Q9NWZ3 whole entry, looked up): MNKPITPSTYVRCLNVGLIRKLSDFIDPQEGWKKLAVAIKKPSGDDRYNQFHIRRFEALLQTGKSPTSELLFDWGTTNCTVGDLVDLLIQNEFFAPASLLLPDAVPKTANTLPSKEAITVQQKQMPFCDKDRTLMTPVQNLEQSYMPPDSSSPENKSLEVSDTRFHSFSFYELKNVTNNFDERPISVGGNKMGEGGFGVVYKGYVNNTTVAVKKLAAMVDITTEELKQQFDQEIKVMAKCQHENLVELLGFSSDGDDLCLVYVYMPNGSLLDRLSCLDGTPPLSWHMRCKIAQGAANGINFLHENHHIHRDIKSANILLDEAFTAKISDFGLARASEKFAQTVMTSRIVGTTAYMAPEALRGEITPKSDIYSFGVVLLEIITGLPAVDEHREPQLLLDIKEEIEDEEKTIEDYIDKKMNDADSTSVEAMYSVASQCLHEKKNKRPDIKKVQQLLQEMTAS
UniProt Q49A26, sequence (Q49A26 whole entry, looked up): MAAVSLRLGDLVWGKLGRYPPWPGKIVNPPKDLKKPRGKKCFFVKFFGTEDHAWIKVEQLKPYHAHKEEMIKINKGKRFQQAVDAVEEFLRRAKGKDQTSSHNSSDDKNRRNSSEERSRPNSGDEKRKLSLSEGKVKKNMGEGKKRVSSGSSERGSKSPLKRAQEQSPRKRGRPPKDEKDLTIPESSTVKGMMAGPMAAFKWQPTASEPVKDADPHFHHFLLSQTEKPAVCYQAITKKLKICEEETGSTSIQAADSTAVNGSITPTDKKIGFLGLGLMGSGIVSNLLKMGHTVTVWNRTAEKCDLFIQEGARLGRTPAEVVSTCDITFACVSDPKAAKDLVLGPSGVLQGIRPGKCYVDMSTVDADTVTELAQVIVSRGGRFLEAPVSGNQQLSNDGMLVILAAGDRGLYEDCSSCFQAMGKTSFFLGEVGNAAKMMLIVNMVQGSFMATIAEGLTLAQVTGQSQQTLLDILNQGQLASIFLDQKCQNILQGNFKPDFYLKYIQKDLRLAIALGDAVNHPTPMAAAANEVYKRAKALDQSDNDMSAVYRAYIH
UniProt O15550, sequence (O15550 whole entry, looked up): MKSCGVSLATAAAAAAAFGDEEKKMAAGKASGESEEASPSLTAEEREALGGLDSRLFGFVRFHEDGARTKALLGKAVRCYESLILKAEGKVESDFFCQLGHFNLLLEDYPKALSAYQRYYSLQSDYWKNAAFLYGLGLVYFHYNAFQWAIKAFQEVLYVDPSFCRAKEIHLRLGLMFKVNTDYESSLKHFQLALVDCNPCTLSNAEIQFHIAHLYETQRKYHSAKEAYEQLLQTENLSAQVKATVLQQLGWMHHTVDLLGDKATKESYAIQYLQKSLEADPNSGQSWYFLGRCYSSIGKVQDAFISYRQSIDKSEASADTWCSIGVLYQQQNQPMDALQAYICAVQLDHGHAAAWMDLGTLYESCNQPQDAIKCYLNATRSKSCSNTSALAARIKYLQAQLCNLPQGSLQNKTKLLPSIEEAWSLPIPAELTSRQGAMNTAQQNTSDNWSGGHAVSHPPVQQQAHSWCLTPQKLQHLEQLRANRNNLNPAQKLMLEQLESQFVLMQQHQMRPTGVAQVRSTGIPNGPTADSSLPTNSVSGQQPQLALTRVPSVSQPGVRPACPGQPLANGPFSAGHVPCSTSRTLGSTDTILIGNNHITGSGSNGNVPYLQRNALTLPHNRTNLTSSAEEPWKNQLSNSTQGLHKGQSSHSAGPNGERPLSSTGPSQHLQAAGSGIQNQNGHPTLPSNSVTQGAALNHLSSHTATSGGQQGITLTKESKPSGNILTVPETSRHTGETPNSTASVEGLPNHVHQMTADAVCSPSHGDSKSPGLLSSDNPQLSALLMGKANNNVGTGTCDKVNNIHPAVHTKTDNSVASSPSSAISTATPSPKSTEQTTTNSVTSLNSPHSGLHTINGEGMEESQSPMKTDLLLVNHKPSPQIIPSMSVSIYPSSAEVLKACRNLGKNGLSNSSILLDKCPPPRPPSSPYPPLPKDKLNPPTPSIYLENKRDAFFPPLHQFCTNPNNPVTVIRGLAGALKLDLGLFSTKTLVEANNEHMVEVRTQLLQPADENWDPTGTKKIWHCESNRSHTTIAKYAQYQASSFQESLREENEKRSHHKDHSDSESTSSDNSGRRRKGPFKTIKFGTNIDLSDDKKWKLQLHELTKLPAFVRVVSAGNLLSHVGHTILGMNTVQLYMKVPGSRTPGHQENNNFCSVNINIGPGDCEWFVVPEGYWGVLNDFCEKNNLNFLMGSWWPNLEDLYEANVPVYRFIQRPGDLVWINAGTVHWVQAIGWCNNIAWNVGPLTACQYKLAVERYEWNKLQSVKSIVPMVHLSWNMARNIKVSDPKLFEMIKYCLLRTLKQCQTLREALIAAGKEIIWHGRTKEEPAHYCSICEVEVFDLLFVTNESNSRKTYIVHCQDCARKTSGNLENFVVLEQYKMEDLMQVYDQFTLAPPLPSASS
UniProt Q0VDF9, sequence (Q0VDF9 whole entry, looked up): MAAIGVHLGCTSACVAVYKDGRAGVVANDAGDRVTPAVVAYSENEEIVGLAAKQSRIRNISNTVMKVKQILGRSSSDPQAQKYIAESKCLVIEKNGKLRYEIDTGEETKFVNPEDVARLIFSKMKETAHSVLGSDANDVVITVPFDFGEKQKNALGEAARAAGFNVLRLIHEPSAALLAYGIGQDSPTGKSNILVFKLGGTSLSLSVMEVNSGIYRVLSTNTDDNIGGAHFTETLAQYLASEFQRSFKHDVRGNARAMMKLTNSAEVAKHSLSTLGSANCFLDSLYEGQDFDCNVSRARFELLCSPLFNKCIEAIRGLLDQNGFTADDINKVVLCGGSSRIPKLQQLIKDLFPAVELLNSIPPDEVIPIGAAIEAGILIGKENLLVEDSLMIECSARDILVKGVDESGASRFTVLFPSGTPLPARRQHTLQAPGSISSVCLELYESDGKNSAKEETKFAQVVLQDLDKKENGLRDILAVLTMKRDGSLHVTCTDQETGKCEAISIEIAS

Target | log2 fold change (erlotinib) | log2 fold change [1] | log2 fold change [2] | log2 fold change [3] | log2 fold change [4] | log2 fold change [5] | log2 fold change [6] | log2 fold change [7] | log2 fold change [8] | log2 fold change (IRAK-1-4 Inhibitor I)
ITPKA (UniProt P23677) | 0.021 | -0.042 | 0.041 | 0.043 | 0.006 | 0.046 | 0.006 | -0.07 | 0.011 | -0.013
KCTD20 (UniProt Q7Z5Y7) | 0.072 | -0.145 | -0.006 | 0 | 0.001 | 0.063 | 0.038 | 0.081 | 0.083 | 0.048
KBTBD4 isoform 2 (UniProt Q9NVX7) | 0.09 | 0.013 | 0.036 | 0.013 | -0.096 | 0.016 | -0.073 | -0.028 | 0.013 | -0.017
GRB10 (UniProt Q13322) | 0.027 | -0.004 | -0.06 | 0.013 | -0.03 | 0.016 | 0.019 | 0.073 | 0.054 | -0.039
HS1BP3 (UniProt Q53T59) | -0.019 | -0.04 | 0.007 | -0.013 | -0.027 | -0.031 | 0.029 | -0.022 | 0.01 | 0.01
GMDS (UniProt O60547) | 0.017 | 0.005 | 0.029 | -0.054 | -0.012 | -0.023 | -0.043 | 0.019 | 0.036 | 0.01
HAUS6 (UniProt Q7Z4H7) | 0.031 | 0.102 | -0.038 | -0.035 | -0.008 | 0.019 | 0.024 | -0.015 | 0.039 | 0.017
INTS14 (UniProt Q96SY0) | 0.007 | -0.13 | 0.025 | 0.008 | -0.012 | -0.001 | 0.018 | -0.01 | 0 | 0.006
HSPA8 (UniProt E9PK54) | 0.045 | -0.222 | -0.045 | -0.099 | 0.014 | -0.044 | 0 | -0.043 | -0.008 | -0.141
GOLPH3L (UniProt Q9H4A5) | 0.028 | -0.003 | 0.012 | 0.07 | -0.03 | 0.092 | -0.085 | 0.005 | 0.03 | 0.023
HELQ (UniProt Q8TDG4) | -0.029 | -0.023 | 0.044 | 0.07 | 0.019 | 0.004 | 0.077 | 0.056 | 0.064 | -0.033
KBTBD2 (UniProt Q8IY47) | -0.002 | 0.019 | 0.056 | 0 | 0.011 | 0.016 | -0.079 | -0.023 | 0.052 | 0.097
HSPA14 (UniProt Q0VDF9) | 0.014 | 0.025 | -0.009 | 0.009 | 0.012 | 0.049 | -0.035 | 0.018 | 0.014 | 0.003
IGF2BP3 (UniProt O00425) | 0.04 | 0.023 | -0.007 | 0.003 | 0.005 | 0.024 | -0.067 | 0.026 | 0 | -0.018
ILK (UniProt Q13418) | 0.112 | 0.025 | 0.019 | 0.012 | 0.002 | -0.018 | -0.04 | 0.029 | -0.035 | 0.045
HMGN5 (UniProt P82970) | 0.013 | -0.122 | 0.052 | 0.021 | -0.002 | -0.013 | 0.024 | 0.067 | 0.024 | 0.007

Target | log2 fold change (erlotinib) | log2 fold change [1] | log2 fold change [2] | log2 fold change [3] | log2 fold change [4] | log2 fold change [5] | log2 fold change [6] | log2 fold change [7] | log2 fold change [8] | log2 fold change (IRAK-1-4 Inhibitor I)
GPR108 (UniProt Q9NPR9) | 0.035 | 0.022 | 0 | 0.066 | 0.015 | 0.056 | -0.028 | -0.015 | 0.03 | -0.026
HIST2H2AA3 (UniProt Q6FI13) | -0.012 | -0.956 | 0.002 | -0.054 | -0.05 | 0.126 | 0.012 | 0.083 | 0.019 | -0.055
HDAC3 (UniProt O15379) | 0.061 | -0.035 | 0.056 | -0.008 | -0.001 | 0.01 | 0.019 | -0.017 | 0.029 | 0.028
HECTD3 (UniProt Q5T447) | 0.027 | 0 | -0.005 | 0.008 | 0.022 | 0.018 | -0.008 | -0.028 | -0.026 | 0.008
ISCA1 isoform 2 (UniProt Q9BUE6) | -0.025 | -0.036 | 0.021 | -0.007 | -0.04 | -0.033 | -0.013 | 0.003 | -0.031 | 0.031
KARS1 (UniProt Q15046) | -0.015 | 0.002 | -0.04 | -0.016 | -0.005 | 0.004 | -0.021 | -0.006 | -0.021 | -0.017
HAUS8 (UniProt Q9BT25) | 0.007 | -0.007 | 0.007 | 0.016 | -0.06 | -0.029 | 0.142 | 0.001 | 0.062 | 0.015
IRAK4 (UniProt Q9NWZ3) | -0.03 | -0.071 | -0.037 | -0.019 | 0.037 | 0.015 | 0.223 | 0.3 (active) | -0.037 | 0.006
ISY1 isoform 1 (UniProt Q9ULR0) | 0.022 | 0.07 | 0.02 | 0.06 | 0.018 | 0.004 | -0.004 | 0.031 | 0.068 | 0.014
KDM6A (UniProt O15550) | -0.022 | -0.039 | 0.061 | 0 | 0.006 | 0.023 | -0.064 | 0.004 | 0.045 | 0.017
GLYR1 (UniProt Q49A26) | 0.025 | 0.061 | -0.018 | 0.021 | 0.041 | 0.029 | -0.01 | 0.11 | 0.035 | 0.006
HECTD4 (UniProt J3KPF0) | 0.076 | -0.002 | 0.035 | -0.125 | -0.02 | 0.024 | -0.055 | -0.027 | 0.01 | -0.009
GOLGA6B (UniProt A6NDN3) | 0.092 | -0.061 | -0.082 | 0.033 | 0.08 | -0.013 | -0.054 | 0.011 | 0.032 | -0.022
HSD17B10 (UniProt Q99714) | 0.018 | -0.044 | 0.035 | -0.023 | 0.01 | 0.016 | -0.054 | -0.03 | 0.054 | 0.012
KDM5B isoform 2 (UniProt Q9UGL1) | 0.07 | 0.03 | 0.006 | -0.021 | 0.031 | 0.012 | -0.074 | -0.035 | 0.099 | 0.011
